ERK AVP inh = vasopressin-driven ERK pathway inhibition | AID 995 | Potency, µM (titrated, usually from 57.5 µM), most hits filed as inhibitors | HEK293-V1b, vasopressin-stimulated pERK AlphaScreen | actives 0.99% (n = 72,000); note: nearly all actives have a fitted effect of over 55% in size
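V1b-HEK293 cells; cpd 30 min 37C; 25 nM vasopressin 5 min; lyse 10 min; AlphaScreen beads 5 hr RT. Normalized to DMSO basal and 25 nM vasopressin; AC50 by Hill fit.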
GBA activity = alters purified human glucocerebrosidase activity. P04062. purified enzyme, resorufin glucoside fluorescence (screen aimed at inhibitors), 20 min. Potency, µM. actives 1.1% (n = 48,000). AID 360; in the data active = potency below about 15 µM; inconclusive = mostly about 16 µM to 33 µM;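 note: the screen sought inhibitors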
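Wild-type enzyme at 0.2 nM final in 50mM citric acid/KH2PO4, 10mM sodium taurocholate, 0.01% tween-20, pH 5.9, with resorufin beta-D-glucopyranoside at 30 uM final. Compounds titrated, 20 min at RT, red fluorescence read; AC50 from titration.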
Bst PK mod = modulators of Bacillus stearothermophilus pyruvate kinase; actives 1.2% (n = 51,000); AID 361; Potency, µM; purified pyruvate kinase, luminescence ATP production; ribose 5-phosphate activator present at AC10; in the data active = potency below about 11 µM; inconclusive = mostly about 12 µM to 25 µM;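 the screen sought inhibitors and activators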
Luciferase inh = blocks Photinus pyralis firefly luciferase activity | purified firefly luciferase, luminescence, 8 min | P08659 | actives 2.2% (n = 72,000) | Potency, µM (doses to about 57.1 µM), most hits filed as inhibitors; note: nearly all actives have a fitted effect of over 40% in size
Target sequence (P08659 whole entry, looked up): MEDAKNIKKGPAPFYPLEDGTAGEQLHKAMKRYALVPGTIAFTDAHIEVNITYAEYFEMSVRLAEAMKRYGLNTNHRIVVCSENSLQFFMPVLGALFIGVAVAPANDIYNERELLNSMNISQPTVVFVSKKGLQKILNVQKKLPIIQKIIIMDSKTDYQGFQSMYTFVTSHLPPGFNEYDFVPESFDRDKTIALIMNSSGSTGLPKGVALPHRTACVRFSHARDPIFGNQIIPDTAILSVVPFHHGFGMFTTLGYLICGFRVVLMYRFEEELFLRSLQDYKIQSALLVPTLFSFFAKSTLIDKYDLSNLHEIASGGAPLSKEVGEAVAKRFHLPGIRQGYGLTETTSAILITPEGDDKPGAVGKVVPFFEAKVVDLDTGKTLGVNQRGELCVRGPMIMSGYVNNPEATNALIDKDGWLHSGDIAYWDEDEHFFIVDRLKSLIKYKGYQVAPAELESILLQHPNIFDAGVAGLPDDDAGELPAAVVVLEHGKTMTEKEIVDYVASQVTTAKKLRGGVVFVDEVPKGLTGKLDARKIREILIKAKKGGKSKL
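Firefly luciferase (PKLight detection mix) with 10 uM ATP in pH 7.2 imidazole buffer (KCl, MgCl2, Tween 20, BSA). Compounds tested across a concentration series (qHTS). Luminescence read after 8 min at ambient temperature.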
HEK293 cAMP cs = raises cAMP in parental HEK293 cells, TSHR agonist counter-screen; actives 2.5% (n = 73,000); Potency, µM (titrated, usually from 57.1 µM), most hits filed as activators; parental HEK293 CNG cAMP sensor, membrane potential fluorescence; note: nearly all actives have a fitted effect of over 55% in size
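Parental HEK 293 cells stably expressing a modified CNG channel (no TSHR) report cAMP rise as membrane depolarization. Membrane potential dye with 100 uM RO 20-1724 was loaded for 60 min at room temperature, then compound added for 30 min; fluorescence read at 590 nm.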
TSHR ag = agonists of human thyroid stimulating hormone receptor. HEK293-CNG-TSHR cells (CNG channel as cAMP sensor), membrane potential dye, cAMP. Potency, µM (titrated, usually from 57.1 µM), usual class: activators. actives 0.48% (n = 73,000); active = well fitted activation curve with a large enough effect in the main read-out, with a control signal flat, not every such curve was filed as active; inconclusive = small, poorly fitted or top-dose-only effect, or a change in a side signal; inactive = no such curve, though single readings can be large or run the other way; reference of the percent scale not stated here;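 note: the control signal comes from parental cells without the receptor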
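cAMP rise detected as CNG-channel membrane depolarization by fluorescent dye (emission 590 nm), 30 min after compound, following 60 min dye loading containing 100 uM RO 20-1724 at room temperature. Cells: TSHR/CNG HEK 293, with parental CNG HEK 293 as control.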
parental cAMP = TSHR-independent cAMP elevation, counter-screen; shares compounds with TSHR ag; parental HEK293 CNG biosensor, cAMP membrane potential fluorescence; activity change, negative = inhibition, % at 32.9 µM; 150 tested, under 10 active; AID 953
A number is an active result; – = inactive; ? = inconclusive; · = no result given; [ ] = remark or other dose. This is a sample that favours compounds with a hit; in the whole collection about 6.1% have one here. Unless noted, calls come from the whole dose curve; as a rule, active = well fitted curve in the direction sought with a large enough effect; inconclusive = small, poorly fitted or top-dose-only effect, or another doubt; inactive = no such curve, though single readings can be large; an effect the other way counts as inactive or inconclusive.

SMILES	ERK AVP inh	GBA activity	Bst PK mod	Luciferase inh	HEK293 cAMP cs	TSHR ag	others
COc1ccccc1-c1cc(C(F)(F)F)nc(N2CCOCC2)n1	–	–	–	–	20µM	?
COC(=O)NC(/C(C(=O)OC)=C(\C)NCc1ccccc1)c1cccc(C)c1 (stereo not given)	–[11.5 µM]	·	·	·	–[11.4 µM]	–[11.4 µM]
C[C@H]1CC[C@@H]2[C@@H](C)[C@H]3[C@H](C[C@H]4[C@@H]5CC=C6C[C@@H](O[C@]7(O[C@H]8O[C@@H](C)[C@@H](O)[C@@H](O)[C@@H]8O)C[C@@H](O[C@@H]8O[C@H](CO)[C@@H](O)[C@H](O)[C@@H]8O)[C@@H](O)[C@H](CO)O7)CC[C@]6(C)[C@H]5CC[C@@]34C)N2C1	–	·	·	–	–	–
COc1cc(OC)cc(-c2nnc(Nc3nc4c(F)cccc4s3)o2)c1	–	–	–	–	–	–
COc1ccc(-c2nnn(CC(=O)c3ccccc3)n2)cc1OC	–	–	–	–	–	–
COCCn1c(=O)c(-c2ccc(F)cc2)nc2cnc(Oc3cccc(Cl)c3)nc21	–	·	·	–[11.4 µM]	–	–
O=C(C1COc2ccccc2O1)N1CCCC1 (stereo not given)	–	·	·	–	–	–	parental cAMP=–
O=C1C2C3CCCC3=C3CCCC3C2C(=O)N1c1ccc(Cl)cc1 (stereo not given)	–	–	–	–	–	3.2µM	parental cAMP=–
CCOc1cc(C(=O)N2CCN(c3ccccc3)CC2)cc(OCC)c1OCC	–	·	·	–	?	?
COc1ccccc1CNc1ccnc(-c2cccc(C#N)c2)n1	32µM	·	·	–[2.29 µM]	–	–
CSCc1nnc(NC(=O)c2ccc(S(=O)(=O)N(CC(C)C)CC(C)C)cc2)o1	–	6.84	–	–	?	?
CCc1nc2n[nH]c(N)c2c2c1CCCC2	·	·	–	–	·	·
COc1cc(OC)cc(-c2nnc(SCC(=O)N(C(C)C)C(C)C)o2)c1	–	–	–	–	–	25µM	parental cAMP=–
Cc1ccc2nc(SCC(=O)O)nc(C)c2c1	–	–	–	–	–	–	parental cAMP=–
Cc1nnc(C)c2c(C)n(-c3ccc(Br)cc3)c(C)c12	–	·	·	–	4µM	?
CCOC(=O)CCc1c(C)nc2c(c(C)nn2C(C)(C)C)c1C	–	·	·	–	–	25µM	parental cAMP=–
c1cncc(CNCc2cccnc2)c1	–[11.5 µM]	·	·	–[11.4 µM]	–[11.4 µM]	–[11.4 µM]
O=C(O)C(Cc1cccs1)C(=O)O	–[11.5 µM]	·	·	–[11.4 µM]	–[11.4 µM]	–[11.4 µM]
COc1ccc(OC)c2[nH]c(=O)c(CCNS(=O)(=O)c3ccc(Cl)cc3)cc12	–	–	4.3	–	–	·
CCOc1cc(C(=O)N(C)c2ccccc2)cc(OCC)c1OCC	–	·	·	–	–	25µM	parental cAMP=–
Cc1cc(C)nc(N(C#N)CC(=O)N2CCC(C(N)=O)CC2)n1	–	·	?	7.9µM	–	·	parental cAMP=–
N=c1c(C(=O)NCc2ccc(F)cc2)cc2c(=O)n3ccccc3nc2n1Cc1ccco1	–	–	–	–	–	–	parental cAMP=–
CC1(C)CC2CC(C)(CN2S(=O)(=O)c2ccc(N)cc2)C1 (stereo not given)	–	·	·	–	–	25µM	parental cAMP=–
C=CC(C1=CC(=O)C(OC)=CC1=O)c1ccccc1 (stereo not given)	–	·	·	·	·	·
CC(=O)N1CCCc2cc(S(=O)(=O)N(CC(C)C)CC(C)C)ccc21	–	–	–	–	–	13µM	parental cAMP=–
SMILES	ERK AVP inh	GBA activity	Bst PK mod	Luciferase inh	HEK293 cAMP cs	TSHR ag	others
COc1ccc2[nH]cc(CCNc3cc(-c4ccc5c(c4)OCO5)ncn3)c2c1	?	·	·	–[2.29 µM]	–	–
COc1ccc(CNc2nc(-c3ccc(C(=O)N(C)C)cc3)nc3ccccc23)c(OC)c1	–	·	·	–[2.29 µM]	–	25µM
COC(=O)/C=C/C1c2ccccc2C(OC)C1C (stereo not given)	–[11.5 µM]	·	·	·	–[11.4 µM]	–[11.4 µM]
CC(C)=CCC/C(C)=C/CO/N=C1/C[C@@H](O)[C@@H](O)[C@@H]2[C@@H]3C(=O)N(C[C@@H]4CCCO4)C(=O)[C@H]3CC[C@H]12	–[11.5 µM]	·	·	–[11.4 µM]	–[11.4 µM]	–[11.4 µM]
COc1ccc(CNc2ccnc(-c3ccccc3C(F)(F)F)n2)c(OC)c1	–	·	·	–[2.29 µM]	7.9µM	?
COc1ccc(C2Nc3ccccc3C(=O)N2Cc2ccco2)cc1COc1ccc(NC(C)=O)cc1 (stereo not given)	–	–	–	–	–	0.63µM	parental cAMP=–
c1coc(CNc2ncnc3sc4c(c23)CCCCC4)c1	–	–	·	–	25µM	?
COc1ccc2nccc(SCC(=O)O)c2c1	–[11.5 µM]	·	·	–[11.4 µM]	–[11.4 µM]	–[11.4 µM]
